{"source": "PubChem BioAssay AID1159554", "about": "(Broad Institute, 2015)", "note": "Out of some 94,000 compounds screened, about 2,100 (2.2%) were called active. No stated cut-off is given here; in the data, active means activity change below about -80%; inconclusive means no clear call, values can overlap the other calls; inactive means above that. Only a selection was taken, and actives are over-represented in it overall."}
{"test": "P. falciparum Dd2 growth inhibitors, primary screen, SYBR Green fluorescence, single dose replicates (AID 1159554)", "settings": "72 h, at 10 µM, hits give low values"}
{"smiles": "O=C(NCCN1CCCC1)[C@@H]1N[C@@H]2c3ccc(-c4ccccc4)c(=O)n3C[C@@H]2[C@H]1CO", "activity change": "-12.1% (inactive)"}
{"smiles": "COc1ccc(NC(=O)N(C)C[C@H]2OCCCC[C@H](C)Oc3ccc(NC(=O)Nc4ccc(C(F)(F)F)cc4)cc3C(=O)N([C@@H](C)CO)C[C@@H]2C)cc1", "activity change": "-39.3% (inactive)"}
{"smiles": "C[C@@H]1CN([C@H](C)CO)C(=O)c2cc(NC(=O)Nc3ccc(F)cc3)ccc2O[C@@H](C)CCCCO[C@@H]1CN(C)CC1CCCCC1", "activity change": "-82.5% (active)"}
{"smiles": "Cc1cc(C(=O)Nc2cccc3c2O[C@@H](CN(C)Cc2ccc(C(=O)O)cc2)[C@H](C)CN([C@@H](C)CO)C3=O)n(C)n1", "activity change": "6.12% (inactive)"}
{"smiles": "CO[C@H](CN(C)C(=O)c1ccc2c(c1)OCO2)[C@H](C)CN([C@@H](C)CO)S(=O)(=O)c1ccc(Cl)cc1", "activity change": "10.7% (inactive)"}
{"smiles": "CC(C)NC(=O)N1[C@@H]2CN(C(=O)Nc3ccc(F)cc3)c3ccccc3[C@@H]2[C@@H]1CO", "activity change": "18.6% (inactive)"}
{"smiles": "COc1ccc2c3c([nH]c2c1)[C@@H](CO)N(Cc1nccs1)CC31CCN(C(=O)C2CCCC2)CC1", "activity change": "-74.5% (inactive)"}
{"smiles": "Cn1cnc(S(=O)(=O)N2C[C@@H](O)COC[C@@H]3O[C@H](CC(=O)NC4CCC4)CC[C@H]32)c1", "activity change": "8.29% (inactive)"}
{"smiles": "CCC(=O)N1C[C@H]2[C@@H](c3ccccc31)[C@H](CO)N2Cc1ccccc1F", "activity change": "0.398% (inactive)"}
{"smiles": "COc1ccc(NC(=O)Nc2ccc3c(c2)C(=O)N([C@H](C)CO)C[C@H](C)[C@@H](CN(C)S(=O)(=O)c2ccc(OC)cc2)OCCCC[C@H](C)O3)cc1", "activity change": "0.392% (inactive)"}
{"smiles": "CCC(=O)N1[C@@H](CO)[C@@H](c2ccccc2)C12CN(C(=O)c1cnccn1)C2", "activity change": "-2.84% (inactive)"}
{"smiles": "O=C(C[C@H]1CC[C@H]2[C@@H](COC[C@@H](O)CN2CC2CCOCC2)O1)NCc1ccc(Cl)cc1", "activity change": "-4.66% (inactive)"}
{"smiles": "C[C@@H]1CCCCO[C@H](CN(C)S(=O)(=O)c2cccs2)[C@@H](C)CN([C@@H](C)CO)C(=O)c2cc(NC(=O)NC3CCCCC3)ccc2O1", "activity change": "-76% (inactive)"}
{"smiles": "C[C@H]1CN([C@@H](C)CO)S(=O)(=O)c2ccc(C#Cc3ccccc3)cc2O[C@@H]1CN(C)C(=O)C1CC1", "activity change": "-86.3% (active)"}
{"smiles": "CNC(=O)C[C@@H]1CC[C@@H]2[C@@H](COc3ccc(NC(=O)c4ccc5c(c4)OCO5)cc3C(=O)N2C)O1", "activity change": "-13.2% (inactive)"}
{"smiles": "C[C@H](CO)N1C[C@H](C)[C@@H](CN(C)C(=O)Cc2cccnc2)Oc2ncc(-c3ccncc3)cc2C1=O", "activity change": "14.1% (inactive)"}
{"smiles": "C[C@H]1CN([C@@H](C)CO)C(=O)c2cccc(NC(=O)CCCCCC(=O)Nc3ccccc3N)c2O[C@@H]1CN(C)S(=O)(=O)c1cn(C)cn1", "activity change": "22.6% (inactive)"}
{"smiles": "Cc1ccc(S(=O)(=O)Nc2ccc3c(c2)C(=O)N([C@H](C)CO)C[C@H](C)[C@H](CN(C)Cc2ccc(C(=O)Nc4ccccc4N)cc2)OCCCC[C@@H](C)O3)cc1", "activity change": "-83.6% (active)"}
{"smiles": "CCC(=O)N1CCC2(CC1)CN(Cc1ccc(Cl)cc1)[C@@H](CO)c1[nH]c3cc(OC)ccc3c12", "activity change": "-90.6% (active)"}
{"smiles": "C[C@H](CO)N1C[C@H](C)[C@H](CN(C)S(C)(=O)=O)Oc2c(NC(=O)c3ccc(-c4nccs4)cc3)cccc2C1=O", "activity change": "-3.36% (inactive)"}
{"smiles": "O=C(N[C@H]1CC[C@@H](CCNS(=O)(=O)Cc2ccccc2)O[C@H]1CO)c1ccccc1F", "activity change": "-32.4% (inactive)"}
{"smiles": "C[C@H](CO)N1C[C@H](C)[C@@H](CN(C)Cc2ccc(C(F)(F)F)cc2)OCc2ccccc2-c2c(n(C)c3ccccc23)C1=O", "activity change": "-13.7% (inactive)"}
{"smiles": "CCCN1C[C@H](C)[C@H](OC)CN(C)C(=O)c2cc(NC(=O)NC3CCCC3)ccc2OC[C@H]1C", "activity change": "20% (inactive)"}
{"smiles": "O=C1CN(S(=O)(=O)c2ccccc2)C[C@H]2[C@H](c3ccc(C#CCc4ccccc4)cc3)[C@@H](CO)N12", "activity change": "-82.9% (active)"}
{"smiles": "COCC(=O)N1CC2(C1)[C@H](c1ccc(-c3cccc(F)c3)cc1)[C@@H](CO)N2C(=O)COC", "activity change": "11.2% (inactive)"}
{"smiles": "Cc1ccc(S(=O)(=O)Nc2ccc3c(c2)C(=O)N([C@H](C)CO)C[C@@H](C)[C@@H](CN(C)C)OCCCC[C@@H](C)O3)cc1", "activity change": "-28.5% (inactive)"}
{"smiles": "COc1ccc2c3c([nH]c2c1)[C@@H](CO)N(Cc1ccccc1OC)CC31CCN(C)CC1", "activity change": "35.1% (inactive)"}
{"smiles": "CO[C@H]1CN(C)C(=O)c2ccc(NC(=O)C3CC3)cc2OC[C@H](C)N(Cc2ccncc2)C[C@@H]1C", "activity change": "-31.5% (inactive)"}
{"smiles": "OC[C@H]1[C@@H](c2ccc(/C=C/c3ccccc3)cc2)[C@H]2CN(Cc3cccnc3)CCCCN21", "activity change": "-61.1% (inactive)"}
{"smiles": "COc1ccc2c3c(n(C)c2c1)[C@@H](CO)N(C(C)=O)CC31CCN(Cc2nccs2)CC1", "activity change": "-11.3% (inactive)"}
{"smiles": "C/C=C/c1ccccc1[C@@H]1[C@@H](C#N)N(c2nc(CC)cs2)[C@@H]1CO", "activity change": "-18.3% (inactive)"}
{"smiles": "COc1ccc2c3c([nH]c2c1)[C@@H](CO)N(C(=O)C1CC1)CC31CCN(Cc2nccs2)CC1", "activity change": "-26.9% (inactive)"}
{"smiles": "C[C@H](CO)N1C[C@H](C)[C@@H](CN(C)Cc2ccc(Cl)c(Cl)c2)Oc2ccc(NC(=O)Nc3ccc(C(F)(F)F)cc3)cc2CC1=O", "activity change": "-87.2% (active)"}
{"smiles": "COc1cccc(S(=O)(=O)N[C@H]2C=C[C@@H](CC(=O)NCc3ccccc3)O[C@@H]2CO)c1", "activity change": "18.4% (inactive)"}
{"smiles": "CCS(=O)(=O)N1CCC2(CC1)CN(Cc1ccc3c(c1)OCO3)[C@H](CO)c1[nH]c3cc(OC)ccc3c12", "activity change": "-89.1% (active)"}
{"smiles": "C[C@H]1CN([C@@H](C)CO)C(=O)Cc2cc(NC(=O)Nc3ccc4c(c3)OCO4)ccc2O[C@H]1CN(C)Cc1ccc(C(=O)Nc2ccccc2N)cc1", "activity change": "-81.3% (active)"}
{"smiles": "CN1C(=O)c2cc(NC(=O)C3CCCC3)ccc2OC[C@H]2O[C@@H](CC(=O)NCCc3ccncc3)CC[C@H]21", "activity change": "22.6% (inactive)"}
{"smiles": "C[C@@H]1CN([C@@H](C)CO)S(=O)(=O)c2ccc(C#Cc3ccccc3)cc2O[C@@H]1CN(C)C(=O)Nc1ccccc1", "activity change": "-58.2% (inactive)"}
{"smiles": "C[C@@H]1CN([C@@H](C)CO)C(=O)c2cc(NC(=O)Cc3ccccc3)ccc2O[C@@H](C)CCCCO[C@@H]1CN(C)C(=O)Nc1ccccc1", "activity change": "-51.5% (inactive)"}
{"smiles": "COc1ccc2c3c([nH]c2c1)[C@@H](CO)N(Cc1ccc2c(c1)OCO2)CC31CN(C(=O)Nc2c(C)noc2C)C1", "activity change": "-13.6% (inactive)"}
{"smiles": "O=C(C1CCCCC1)N1CC2(C1)[C@H](c1ccccc1)[C@@H](CO)N2Cc1cncnc1", "activity change": "32.5% (inactive)"}
{"smiles": "CNC[C@H]1OCCCC[C@H](C)Oc2ccc(NC(=O)Nc3ccc(C(F)(F)F)cc3)cc2C(=O)N([C@H](C)CO)C[C@@H]1C", "activity change": "-14.8% (inactive)"}
{"smiles": "O=C(C[C@@H]1C[C@@H]2c3cc(NC(=O)c4ccc5c(c4)OCO5)ccc3O[C@@H]2[C@H](CO)O1)NCCc1ccccc1", "activity change": "-3.19% (inactive)"}
{"smiles": "COc1ccc(NC(=O)Nc2ccc3c(c2)C(=O)N([C@@H](C)CO)C[C@H](C)[C@H](CN(C)S(=O)(=O)c2ccccc2)OCCCC[C@@H](C)O3)cc1", "activity change": "-87.4% (active)"}
{"smiles": "C[C@@H]1CN([C@H](C)CO)C(=O)c2cccc(NC(=O)CCCCCC(=O)Nc3ccccc3N)c2O[C@H]1CN(C)Cc1ccc(Oc2ccccc2)cc1", "activity change": "-91.8% (active)"}
{"smiles": "COC(=O)N(C)C[C@H]1OCc2ccccc2-c2ccccc2C(=O)N([C@@H](C)CO)C[C@H]1C", "activity change": "23.3% (inactive)"}
